# Assay results: PubChem BioAssay (NCATS)
# Values joined by “and” are separate entries in the source; they are usually repeats but may differ in a detail not shown here. Equal entries are not always repeated. Results filed as inconclusive are left out. Entries that show only a call come without a potency. Unmarked numbers belong to inactive results. Active and inactive are the calls of the source. Calls follow the shape of the dose curve; as a rule, active = well fitted curve in the direction sought with a large enough effect; inconclusive = small, poorly fitted or top-dose-only effect, or another doubt; inactive = no such curve, though single readings can be large; an effect the other way counts as inactive or inconclusive.
# Experiments:
# [1] = tested on: OV90; assay: Primary qHTS to identify gynecologic anti-cancer compounds using libraries of approved drugs and bioactive compounds (AID 1345084); conditions: Gynecologic cancer cell panel viability, ATPlite luminescence, 48 h; series mostly up to 57.5 µM; also: nearly all actives have a fitted effect of over 55% in size; also: potency is read from the fitted curve at half-maximal effect
# In short: (§1)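 In this quantitative HTS, cell killing is estimated from loss of ATP-dependent luciferase light. Cells see five compound concentrations over a 48 h exposure.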
# [2] = tested on: PA-1; assay: as above; conditions: Gynecologic cancer cell panel viability, ATPlite luminescence, 48 h; series mostly up to 57.5 µM
# In short: as §1
# [3] = tested on: SKOV3; assay: as above; conditions: Gynecologic cancer cell panel viability, ATPlite luminescence, 48 h; series mostly up to 57.5 µM
# In short: as §1
# [4] = tested on: Tov-21-G; assay: as above; conditions: Gynecologic cancer cell panel viability, ATPlite luminescence, 48 h; series mostly up to 57.5 µM
# In short: as §1
# [5] = tested on: Tov112D; assay: as above; conditions: Gynecologic cancer cell panel viability, ATPlite luminescence, 48 h; series mostly up to 57.5 µM
# In short: as §1
# [6] = Drug repurposing screens with cells derived from glioblastoma tumor samples (AID 1345199); conditions: GBM patient neurospheres viability, ATP luminescence, 48 h; also: nearly all actives have a fitted effect of over 40% in size
# In short: (§2)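 Primary testing used CD133+ neurospheres from four GBM patients, seven concentrations, 48 h exposure and ATP-based viability; confirmation added three slower-growing patient lines.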
# [7] = tested on: astro; assay: as above; conditions: viability, ATP luminescence, 48 h; series mostly up to 45.9 µM
# In short: as §2
# [8] = qHTS assay to identify inhibitors of the type 1 interferon - major histocompatibility complex class I in skeletal muscle: Counter screen cell viability and HiBit confirmation (AID 1347412); conditions: iHSKM muscle cells + IFN-b, HiBiT or CellTiter-Glo, 24 h; HiBiT; also: potency is read from the fitted curve at half-maximal effect; nearly all actives have a fitted effect of over 60% in size
# In short: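 CRISPR HLA-B*08:01-HiBit immortalized human myoblasts (C25cl48) stimulated with 4 ng/ml IFN-beta and compounds (12-point 1:3, top 46 uM final) for 24 h at 37 C. Duplicate plates read by HiBit lytic luminescence or CellTiter Glo ATP.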
# [9] = at 45.9 µM (top of the series), tumour line B
# [10] = at 45.9 µM (top of the series), tumour line D
# [11] = at 46 µM (top of the series), tumour line A
# [12] = at 46.1 µM (top of the series), tumour line C
compound,measurement,setting,value
OC[C@H]1O[C@@H](OCCc2ccc(O)cc2)[C@H](O)[C@@H](O)[C@@H]1O,Potency,[1],inactive
same,Potency,[2],inactive
same,Potency,[3],inactive
same,Potency,[4],inactive
same,Potency,[5],inactive
same,"activity, negative = cell killing",[6]; [9],-17.4%
same,"activity, negative = cell killing",[6]; [10],11.3%
same,"activity, negative = cell killing",[6]; [11],-5.89%
same,"activity, negative = cell killing",[6]; [12],4.11%
same,Potency,[7],inactive
CCC[C@@H]1C[C@@H](C(=O)N[C@H](C(C)Cl)[C@H]2O[C@H](SC)[C@H](O)[C@@H](O)[C@H]2O)N(C)C1 (some centres not stated),Potency,[1],inactive
same,Potency,[2],inactive
same,Potency,[3],inactive
same,Potency,[4],inactive
same,Potency,[5],inactive
CC(=O)N1CCN(NC(=O)c2ccc(F)cc2)CC1,Potency,[1],inactive
same,Potency,[2],inactive
same,Potency,[3],inactive
same,Potency,[4],inactive
same,Potency,[5],inactive
C=CC1C(O[C@@H]2O[C@H](CO)[C@@H](O)[C@H](O)[C@H]2O)OC=C(C(=O)OC)C1CC(=O)O (some centres not stated),Potency,[1],inactive
same,Potency,[2],inactive
same,Potency,[3],inactive
same,Potency,[4],inactive
same,Potency,[5],inactive
C=C1[C@@H]2CC[C@@]3(C)[C@H](c4ccoc4)OC(=O)C[C@]13O[C@H]1CC(=O)C(C)(C)[C@H](CC(=O)OC)[C@]12C,Potency,[1],inactive
same,Potency,[2],inactive
same,Potency,[3],inactive
same,Potency,[4],inactive
same,Potency,[5],inactive
C=C1C(O[C@@H]2O[C@H](CO)[C@@H](O)[C@H](O)[C@@H]2O)CC2C(C)(C)C(O)CCC2(C)C1CC/C(C)=C\CO (some centres not stated),Potency,[1],inactive
same,Potency,[2],inactive
same,Potency,[3],inactive
same,Potency,[4],inactive
same,Potency,[5],inactive
CC1(C)CCC(C)(C)c2cc3c(cc21)Sc1ccccc1N=C3c1ccc(C(=O)O)cc1,Potency,[1],inactive
same,Potency,[2],inactive
same,Potency,[3],inactive
same,Potency,[4],inactive
same,Potency,[5],inactive
C=C1C(=O)OC2/C=C(\C)CC/C=C(\C(=O)O)CC/C=C(\C)CCC12 (configuration not stated),Potency,[1],inactive
same,Potency,[2],inactive
same,Potency,[3],inactive
same,Potency,[4],inactive
same,Potency,[5],inactive
C[C@H]1C[C@H]2[C@@H]3CCC4=CC(=O)C=C[C@]4(C)[C@@]3(F)[C@@H](O)C[C@]2(C)[C@@]1(O)C(=O)COP(=O)(O)O,Potency,[1],inactive
same,Potency,[2],inactive
same,Potency,[3],inactive
same,Potency,[4],inactive
same,Potency,[5],inactive
CC(C)CC1(C(=O)OCc2ccc(O[C@@H]3O[C@H](CO)[C@@H](O)[C@H](O)[C@H]3O)cc2)CC(=O)OC(C(=O)O)CC(=O)OCC2OC(O1)C(OC(=O)/C=C/c1ccc(O)cc1)C(O)C2O (some centres not stated),"activity change, negative = cytotoxicity",[1],-14.4% [at 11.6 µM]
same,"activity change, negative = cytotoxicity",[2],-8.97% [at 11.6 µM]
same,"activity change, negative = cytotoxicity",[3],-14.9% [at 11.6 µM]
same,"activity change, negative = cytotoxicity",[4],-1.82% [at 11.6 µM]
same,"activity change, negative = cytotoxicity",[5],0.377% [at 11.6 µM]
CCC(C)/C=C(C)/C=C/C1=CC2=C(Cl)C(=O)C(C)(OC(C)=O)C(=O)C2=CN1C1CCCCN(C(CCC(N)=O)C(=O)O)C1=O (configuration not stated),Potency,[1],inactive
same,Potency,[2],inactive
same,Potency,[3],inactive
same,Potency,[4],inactive
same,Potency,[5],inactive
C=CC1(C)CC(OC(=O)C(=C)C(O)COC(C)=O)C(C(=C)C(=O)OC)C(O)C1C(=C)CO (configuration not stated),Potency,[1],inactive
same,Potency,[2],inactive
same,Potency,[3],inactive
same,Potency,[4],inactive
same,Potency,[5],inactive
C[C@@H]1C[C@H](O)/C=C/[C@H](O)[C@@H](O)CC(=O)O1,Potency,[1],inactive
same,Potency,[2],inactive
same,Potency,[3],inactive
same,Potency,[4],inactive
same,Potency,[5],inactive
CCC[C@@H]1C[C@@H](C(=O)N[C@@H]([C@H]2O[C@H](SC)[C@H](OP(=O)(O)O)[C@@H](O)[C@H]2O)[C@H](C)Cl)N(C)C1,Potency,[1],inactive
same,Potency,[2],inactive
same,Potency,[3],inactive
same,Potency,[4],inactive
same,Potency,[5],inactive
same,"activity, negative = cell killing",[6]; [9],-3.77% and -8.29%
same,"activity, negative = cell killing",[6]; [10],-15.4% and -22.6%
same,"activity, negative = cell killing",[6]; [12],-6.5% and -2.32%
CCC(=O)NS(=O)(=O)c1ccc(-c2c(-c3ccccc3)noc2C)cc1,Potency,[1],inactive
same,Potency,[2],inactive
same,Potency,[3],inactive
same,Potency,[4],inactive
same,Potency,[5],inactive
same,"activity, negative = cell killing",[6]; [9],0.0321%
same,"activity, negative = cell killing",[6]; [10],8.31%
same,"activity, negative = cell killing",[6]; [11],-24%
same,"activity, negative = cell killing",[6]; [12],-3.29%
same,Potency,[7],inactive
Cc1onc(-c2ccccc2)c1C(=O)N[C@@H]1C(=O)N2[C@@H]1SC(C)(C)[C@@H]2C(=O)O,Potency,[1],inactive
same,Potency,[2],inactive
same,Potency,[3],inactive
same,Potency,[4],inactive
same,Potency,[5],inactive
C[C@@H]1O[C@@H](O[C@H]2[C@H](OC(=O)[C@]34CCC(C)(C)C[C@H]3C3=CCC5[C@@]6(C)C[C@H](O)[C@H](O[C@@H]7O[C@H](CO)[C@@H](O[C@@H]8O[C@H](CO)[C@@H](O)[C@H](O)[C@H]8O)[C@H](O)[C@H]7O)[C@@](C)(CO)C6[C@H](O)C[C@@]5(C)[C@]3(C)C[C@H]4O)OC[C@H](O)[C@@H]2O)[C@H](O)[C@H](O)[C@H]1O[C@@H]1OC[C@@H](O)[C@H](O[C@@H]2OC[C@](O)(CO)[C@H]2O)[C@H]1O (some centres not stated),"activity change, negative = cytotoxicity",[1],4.05% [at 6.55 µM]
same,"activity change, negative = cytotoxicity",[2],-7.05% [at 6.55 µM]
same,"activity change, negative = cytotoxicity",[4],2.26% [at 6.55 µM]
same,"activity change, negative = cytotoxicity",[5],2.65% [at 6.55 µM]
COc1cc(N2CCC(N(C)C)CC2)ccc1Nc1ncc(Cl)c(Nc2ccccc2P(C)(C)=O)n1,Potency,[1],1.58 µM (active)
same,Potency,[2],8.91 µM (active)
same,Potency,[3],3.55 µM (active)
same,Potency,[4],7.08 µM (active)
same,Potency,[5],10 µM (active)
same,Potency,[8],3.13 µM (active)
COCC(=O)N1CCc2cc(-c3csc(NC(=O)c4cc(OC)cc(OC)c4)n3)ccc21,Potency,[1],inactive
same,Potency,[2],inactive
same,Potency,[4],inactive
same,Potency,[5],inactive
